# Molecular target: C6orf105
# Assay: pooled miR-30 sensor sort-seq; sequence = guide strand
# Details: shRNA
# Note: reference of the scale not given here.
row,Sequence,sensor-assay potency score (higher = more potent)
1,TTAAGTATCACTCTCTGTCCCT,0.33
2,TTCAGCACATCATCCAGGCAGG,-0.972
3,TATATTTCCACCTTGCACCATT,-0.555
4,TTGCATGATTCAGCCACACGGG,-0.688
5,TTAAATTTAAGTATCACTCTCT,1.11
6,TATCACTCTCTGTCCCTCCTAC,0.281
7,TCTCCAAGTAGGTAGATGCTGG,-0.762
8,TTCTTTTCAGCACATCATCCAG,-1.18
9,TCTTTTCAGCACATCATCCAGG,-0.0678
10,TAATTGAGGAAAGTATACCAGC,-0.629
11,TAAGTATCACTCTCTGTCCCTC,-0.473

# Molecular target: C6orf118
# Assay: as above
# Details: shRNA
row,Sequence,sensor-assay potency score (higher = more potent)
1,TCTCAGATGATTCTGATCGTTC,-0.778
2,TACACAGGGTCTTCACTCCTGG,-0.203
3,TAGAGGTAGACGTCCTCCCGGT,-0.61
4,TTCAGGTACCTGAACAGCGGGG,-1.06
5,TTGTATAGCTTCATGCTCTATG,0.444
6,TTAAGAACTAGTATTGTTGTAA,0.558
7,TTACACAGGGTCTTCACTCCTG,0.491
8,TATGTTTCTCAGATGATTCTGA,0.578
9,TTTTACTAGAGATTAAAGCTGA,0.127
10,TTGCTTGGCGAGCACTTCCTTC,-1.21
11,TGAAATTCCAGTATGAACCAAA,-0.164

# Molecular target: C6orf145
# Assay: as above
# Details: shRNA
row,Sequence,sensor-assay potency score (higher = more potent)
1,TTATCTAGTCGGCAATGCCTTC,-1.25
2,TATTTGCTAAACAAAATCCATT,-1.51
3,TTTACATTAGCAAATGTCGGTC,-0.665
4,TGGATTACTAAACATCCCCTGC,-0.823
5,TTACTAAACATCCCCTGCCTGT,-0.858
6,TCAATAACTATTGTTTCGGTAT,-0.234
7,TTGACTGGACTTTGAAAGCTGG,-0.406
8,ATTTTTTAACACCTGATCCAGA,-0.814
9,TATGATCGTCTTCAGCAGCTTC,-1
10,TCGTTAGTAGACACTGAGCAGA,-0.734
11,TATACTGTGGTCAATAACTATT,-1.52

# Molecular target: C6orf203
# Assay: as above
# Details: shRNA
row,Sequence,sensor-assay potency score (higher = more potent)
1,TTATAGTTTTTGACTACAGTAG,-0.647
2,TAGAAAAATACAAGTATCGATT,-1.01
3,TTCAGGACAACATCATACCGAA,-0.635
4,TTAAACTTTTCCACCGCCGTAA,-0.414
5,TTAGTAGATTTTGTAGACCTTA,-0.225
6,TATTTTAATAAAAATGTCCTAT,-0.604
7,TTACTTTTGAGTCTTACGGAAA,-1.38
